Compound activity: PubChem, several laboratories
HMGR II inh: inhibitors of E. faecalis class II HMGR, primary screen, biochemical, Enterococcus faecalis; 190,000 compounds, 0.41% hits; inhibition, % at 10 µM; HMG-CoA reductase (Enterococcus faecalis, mvaE); purified E. faecalis HMGR, NADPH absorbance 340 nm kinetic;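 active = inhibition above a set limit, the median over all tested compounds plus 3 SD, cut at about 9.5% in these data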;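 also: enzyme runs in reverse so mevalonate oxidation gives rising NADPH absorbance; 0% = complete reaction with DMSO and 100% = background rate lacking mevalonate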
EP2 modulator: EP2 receptor modulators, cAMP readout, primary screen, cell-based, HTRF cAMP, PGE2 stimulation; Prostaglandin E2 receptor EP2 subtype (Homo sapiens), P43116; EP2-expressing cells, cAMP HTRF FRET, PGE2 co-stimulation; induction, % at 25 µM; 260,000 compounds, 0.83% hits; AID 940, 2007;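 active = compounds whose cAMP rise, as percent of the full-agonist control response, exceeds 60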;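 also: rat C6 glioma line stably carrying human EP2 under a CMV promoter; the protocol text gives 20 µM as final concentration; 100% = response of wells given 1 µM PGE2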
Target sequence (P43116 whole entry, looked up): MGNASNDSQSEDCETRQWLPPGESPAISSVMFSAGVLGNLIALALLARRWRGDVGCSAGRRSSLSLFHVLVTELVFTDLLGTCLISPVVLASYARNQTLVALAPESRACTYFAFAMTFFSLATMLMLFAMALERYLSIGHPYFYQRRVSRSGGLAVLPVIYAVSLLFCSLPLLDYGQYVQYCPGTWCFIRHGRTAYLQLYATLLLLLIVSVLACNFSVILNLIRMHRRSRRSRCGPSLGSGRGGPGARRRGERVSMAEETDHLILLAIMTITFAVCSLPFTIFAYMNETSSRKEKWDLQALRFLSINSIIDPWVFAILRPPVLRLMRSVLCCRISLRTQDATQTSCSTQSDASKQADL
m-calpain inh: inhibitors of pig calpain II, primary screen, biochemical, fluorogenic peptide substrate, 1536-well | 220,000 compounds, 0.37% hits | inhibition, % at 16 µM | AID 1236, 2008 | purified calpain II, 30 min;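 active = inhibition above about 50%, limit read from the data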
PGE2 EP2 inh: human EP2 receptor antagonists, primary screen, TR-FRET cAMP, C6 glioma cells. 260,000 compounds, 0.52% hits. C6 glioma cells expressing human EP2; cells stimulated with saturating PGE2. Prostaglandin E2 receptor EP2 subtype (Homo sapiens), P43116. inhibition, % at 25 µM;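 active = percent inhibition above 40 after rounding to a whole number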;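 also: rat C6 glioma host cells with rolipram phosphodiesterase inhibitor present; the protocol text gives 20 µM as final concentration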
Furin inhibitor: human furin inhibitors, primary screen, biochemical, fluorescence intensity. purified furin, fluorogenic substrate cleavage. 220,000 compounds, 0.061% hits. inhibition, % at 20 µM or 30 µM. P09958. AID 463115, 2010; in the data active = inhibition above about 25%
Numbers without * were called inactive; i = inactive; · = no result shown; ! = repeats disagree. This is a sample that favours compounds with a hit; in the whole collection about 1.9% have one here.

SMILES | HMGR II inh | EP2 modulator | m-calpain inh | PGE2 EP2 inh | Furin inhibitor
COc1ccccc1-n1c(C)ccc1C | · | 6 | · | 11 | ·
O=C1c2ccsc2SCCN1Cc1ccc(Cl)cc1 | -1 | 15 | 10 | 11 | -5
Cc1cccc(C)c1NC(=O)CN | · | 27 | -19 | 8 | -22
CS(=O)(=O)c1cnc2ncnn2c1C1CCCN(C(=O)CCc2ccccc2)C1 (stereo not drawn) | · | -23 | · | · | ·
CCOc1nc(C)ccc1-c1noc(-c2ccccc2F)n1 | · | -48 | · | 18 | ·
CCSc1cnn(-c2ccccc2)c(=O)c1SCC | -3 | 3 | 14 | 136* | -2
Nc1nc(F)nc2c1ncn2[C@@H]1O[C@H](CO)[C@@H](O)[C@@H]1O | 6 | -26 | -2 | 34 | -10
O=C(CSc1nccc(=O)[nH]1)Nc1cccc(F)c1 | · | 1 | · | 3 | ·
CC(=O)CSc1nc(C2CC2)cc(C(F)(F)F)c1C#N | · | 86* | · | 19 | ·
O=C(Nc1ncc(Cc2ccccc2Cl)s1)C1COc2ccccc2O1 (stereo not drawn) | · | 15 | · | 15 | ·
CCc1nnc(NS(=O)(=O)c2ccc(N=CC3=C(O)CC(C)(C)CC3=O)cc2)s1 | -8 | 2 | 21 | 7 | 26*
Cc1ccc(S(=O)(=O)n2c(N)nc3ccccc32)cc1 | · | 32 | · | 6 | ·
O/N=C(\c1ccc(Cl)cc1)c1cc2ccccc2o1 | -2 | -1 | 65* | · | -30
Cc1ccc2[nH]c(=O)c(CN(Cc3ccccc3)C(c3nnnn3Cc3ccco3)C(C)C)cc2c1 (stereo not drawn) | · | 20 | · | 14 | ·
CCSc1nc(-c2ccccc2)c(C#N)c(=O)[nH]1 | 1 | 45 | -5 | 50* | -17
CN(C)c1ccc(NC(=O)CSc2nc(-c3cccs3)cc(C(F)(F)F)n2)cc1 | · | -93 | · | 11 | ·
O=c1oc2ccc(Cl)cc2cc1-c1nnc(-c2cc3ccccc3cc2O)o1 | · | -33 | · | 9 | ·
Cc1ccc2[nH]c(=O)c(CN(Cc3ccco3)Cc3nnnn3C3CCCCC3)cc2c1 | · | 52 | · | 5 | ·
O=[N+]([O-])c1ccccc1OCCOCCOc1cccc2cccnc12 | 12* | -3 | 1 | 4 | -20
CCOc1ccc(-c2n[nH]c(=S)o2)cc1 | 1 | 22 | -19 | 3 | -14
Cc1ccc(NC(=O)Cn2sc3nc(C)cc(C)c3c2=O)c(Cl)c1 | · | -27 | -10 | 9 | -10
Cc1ccc(C)c(N2C(=O)CN=C2Nc2ccccc2Cl)c1 | -9 | 11 | -14 | 6 | 25*
COc1ccc(Cn2nnnc2C(c2cc3cc(C)ccc3[nH]c2=O)N2CCC(O)CC2)cc1 (stereo not drawn) | · | -27 | · | 12 | ·
C[C@H]1[C@H](C)CC[C@]2(C(=O)O)CC[C@]3(C)C(=CCC4[C@@]5(C)C[C@@H](O)[C@H](O)[C@@](C)(CO)C5[C@H](O)C[C@]43C)[C@H]12 (stereo partly drawn) | · | -1 | · | 14 | ·
CC(C)C(=O)Nc1ccc(C(=O)Nc2nnc(C3CCCCC3)s2)cc1 | · | -36 | · | 10 | ·
SMILES | HMGR II inh | EP2 modulator | m-calpain inh | PGE2 EP2 inh | Furin inhibitor
CCC(c1nnnn1C(C)(C)C)N(Cc1ccco1)Cc1cc2cc(C)ccc2[nH]c1=O (stereo not drawn) | · | 59 | · | 9 | ·
O=C(c1c[nH]c2ccccc12)C1CCCCC1 | · | -79 | · | 10 | ·
CC(C)CC(c1nnnn1C1CCCC1)N1CCC(C(N)=O)CC1 (stereo not drawn) | 1 | -13 | 51* | 2 | -7
CC(=O)N(CCS(=O)(=O)c1ccc(Cl)cc1)Cc1cccs1 | · | -20 | 8 | 13 | -13
CC1(C)S[C@H]2[C@H](NC(=O)Cc3ccccc3)C(=O)N2[C@@H]1C(=O)O | · | 19 | · | 49* | ·
O=C(Nc1ccc2c(c1)OCO2)c1ccc2c(c1)OCO2 | -5 | -3 | 13 | 2 | -16
CCN(CC)C(=O)CSc1nnc(-c2ccccc2)n1CCOC | · | 1 | · | 13 | ·
CCOC(=O)C1CCCN(CC(=O)NC2=Nc3ccccc3N=C(C)C2c2ccccc2)C1 (stereo not drawn) | -1 | -8 | 24 | 15 | -15
CCCC(c1nnnn1C1CCCCC1)N(Cc1ccco1)Cc1cc2cc(CC)ccc2[nH]c1=O (stereo not drawn) | · | 82* | · | 8 | ·
O=[N+]([O-])c1ccc2c(c1)Cc1cc(N=Cc3ccc4c(c3)OCO4)ccc1-2 | · | -26 | · | 51* | ·
COc1cc(NC(=O)c2cccnc2SC)cc(OC)c1OC | 13* | -16 | -2 | 7 | -12
Cc1ccc(Cl)cc1N(Cc1ccc(C(=O)NCc2cccnc2)cc1)S(=O)(=O)c1ccccc1 | -3 | -9 | 52* | · | -10
O=C1N=C(N2CCOCC2)S/C1=C/c1ccc(-c2ccc(Cl)cc2)o1 | · | -69 | · | 0 | ·
COc1ccc2c(c1)cc(C)c1nn(CC(=O)NC3CCCCC3)c(=O)n12 | · | 3 | · | · | ·
COc1ccccc1-c1cc(C(F)(F)F)nc(S(=O)(=O)CCCC(=O)O)n1 | 12* | 41 | -140 | 8 | -22
Cc1cccc(-c2n[nH]c(=S)o2)c1 | · | 36 | · | 41* | ·
COc1cccc(C2=CC(c3ccc(OC)c(OC)c3)NC(=S)N2)c1 (stereo not drawn) | · | -28 | 59* | 15 | -30
CCOc1ccccc1-n1c(SCC(=O)N2CCCC(C)C2)nnc1-c1cccnc1 (stereo not drawn) | · | -23 | · | 13 | ·
O=C(COc1ccc(Cl)cc1Cl)NC(=O)N1CCCCC1 | 0 | 2 | -8 | 12 | 32*
CCOc1ccccc1NC(=O)CSc1nc(C2CC2)nc2sc(C)c(C)c12 | · | 61* | · | 9 | ·
Cc1ccc2[nH]c(=O)c(C(c3nnnn3C3CCCC3)N3CCN(c4ccccc4F)CC3)cc2c1 (stereo not drawn) | · | 12 | · | 4 | ·
C=CCc1cc(C)ccc1OCCCC(C(=O)OCC)C(=O)OCC | -3 | 61* | 5 | 7 | -11
O=C(CSc1nc2ccccc2n1CC(=O)N1CCCC1)Nc1ccc(Cl)cc1 | · | -47 | · | 6 | ·
CCc1n(CC(O)COc2ccc(F)cc2)c2ccccc2[n+]1C (stereo not drawn) | · | 12 | · | 10 | ·
c1ccc(Cn2c(-c3ccco3)nc3nc4ccccc4nc32)cc1 | 1 | 62* | i | 17 | -19
SMILES | HMGR II inh | EP2 modulator | m-calpain inh | PGE2 EP2 inh | Furin inhibitor
Cc1nc(C)n(C(C)CC(=O)N2CCN(Cc3ccccc3F)C[C@@H]2C(C)C)n1 (stereo partly drawn) | · | -48 | · | 4 | ·
O=C(c1ccc(Cl)cc1)N1CCn2c1nc1ccccc12 | -8 | -14 | 14 | 97* | -3
COc1ccc(/C=C/C(=O)NC(=S)Nc2ccc(S(=O)(=O)Nc3cc(C)on3)cc2)cc1 | · | -134 | · | 45* | ·
O=C(Nc1ccc(-c2nc3ccccc3o2)cc1)c1cccnc1 | -1 | -102 | -48 | 58*! | 6
NC[C@H](O)c1ccc(O)c(O)c1 | · | 72* | · | 17 | ·
O=[N+]([O-])c1cccc(-c2csc(Nc3ccccc3)n2)c1 | -3 | 28 | 33 | 8 | -21
OC1(c2ccc(F)cc2)CCN(Cc2ccccc2N2CCCC2)CC1 | · | -68 | · | 5 | ·
Cc1ccc(OCC(=O)Nc2ccccc2-c2ccccc2)cc1 | · | 60 | -2 | -2 | -13
O=[N+]([O-])c1c(Nc2ccccn2)cc(Cl)c2nonc12 | · | -88 | -4 | 56* | -17
O=C(Nc1cccc(F)c1)NC1CC2CCCC(C1)N2C1CC1 (stereo not drawn) | -1 | -30 | 15 | 3 | -8
